# Where a chain is given by its changes, count along the chain named.
# How the values were obtained:
# Assay in all cases: PBM; 200 nM protein, PBS
# Details in all cases: dsDNA, one strand shown
# HOXB9 [1] = molecular target: HOXB9 (Homo sapiens, UniProt P17482 171-250, T197M)
# HOXC9 [2] = molecular target: HOXC9 (Homo sapiens, UniProt P31274 178-260, K195R)
# HOXB9 [3] = molecular target: HOXB9 (Homo sapiens, UniProt P17482 171-250)
# HOXC9 [4] = molecular target: HOXC9 (Homo sapiens, UniProt P31274 178-260)
# HOXC9 [5] = molecular target: HOXC9 (Homo sapiens, UniProt P31274 178-260, R193K)
# HOXC10 [6] = molecular target: HOXC10 (Homo sapiens, UniProt Q9NYD6 254-340, K271E)
# HOXB9 [7] = molecular target: HOXB9 (Homo sapiens, UniProt P17482 171-250, R186Q)
# HOXC9 [8] = molecular target: HOXC9 (Homo sapiens, UniProt P31274 178-260, R222W)
# HOXC10 [9] = molecular target: HOXC10 (Homo sapiens, UniProt Q9NYD6 254-340)
# PRRX1 [10] = molecular target: PRRX1 (Homo sapiens, UniProt P54821 80-166, F113S)
# MSX2 [11] = molecular target: MSX2 (Homo sapiens, UniProt P35548 130-214, R199I)
# HOXD13 [12] = molecular target: HOXD13 (Homo sapiens, UniProt P35453 263-343, T313R)
# HOXD13 [13] = molecular target: HOXD13 (Homo sapiens, UniProt P35453 263-343)
# MSX2 [14] = molecular target: MSX2 (Homo sapiens, UniProt P35548 130-214)
# HOXD13 [15] = molecular target: HOXD13 (Homo sapiens, UniProt P35453 263-343, T313A)
# MSX2 [16] = molecular target: MSX2 (Homo sapiens, UniProt P35548 130-214, F161Y)
# PRRX1 [17] = molecular target: PRRX1 (Homo sapiens, UniProt P54821 80-166)
# PAX4 [18] = molecular target: T1, PAX4 (Homo sapiens, UniProt O43316 9-242, R200K)
# T1 sequence: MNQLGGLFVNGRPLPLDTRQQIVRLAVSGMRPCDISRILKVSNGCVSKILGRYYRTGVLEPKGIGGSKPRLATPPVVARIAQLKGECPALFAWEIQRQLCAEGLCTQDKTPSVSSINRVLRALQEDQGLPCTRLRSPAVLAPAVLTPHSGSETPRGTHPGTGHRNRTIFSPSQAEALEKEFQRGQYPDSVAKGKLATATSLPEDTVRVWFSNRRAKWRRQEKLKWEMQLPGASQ
# PAX4 [19] = molecular target: T2, PAX4 (Homo sapiens, UniProt O43316 9-242)
# T2 sequence: T1 sequence with K192R
# HOXB6 = HOXB6 (Homo sapiens, UniProt P17509 132-218, K202E)
# PAX4 [20] = molecular target: T3, PAX4 (Homo sapiens, UniProt O43316 9-242, R200Q)
# T3 sequence: T1 sequence with K192Q
# PAX4 [21] = molecular target: T4, PAX4 (Homo sapiens, UniProt O43316 9-242, F177V)
# T4 sequence: T1 sequence with F169V, K192R
# PAX4 [22] = molecular target: T5, PAX4 (Homo sapiens, UniProt O43316 9-242, F177Y)
# T5 sequence: T1 sequence with F169Y, K192R
# PAX4 [23] = molecular target: T6, PAX4 (Homo sapiens, UniProt O43316 9-242, R227W)
# T6 sequence: T1 sequence with K192R, R219W
# HOXB9 (Homo sapiens, UniProt P17482 171-250, R186Q), sequence (P17482 171-250 R186Q): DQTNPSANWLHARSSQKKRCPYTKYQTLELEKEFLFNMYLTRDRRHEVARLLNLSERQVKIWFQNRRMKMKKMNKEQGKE
# HOXB9 (Homo sapiens, UniProt P17482 171-250), sequence (P17482 171-250): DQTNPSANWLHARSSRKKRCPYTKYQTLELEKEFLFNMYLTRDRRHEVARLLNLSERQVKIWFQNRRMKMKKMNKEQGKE
# HOXB9 (Homo sapiens, UniProt P17482 171-250, T197M), sequence (P17482 171-250 T197M): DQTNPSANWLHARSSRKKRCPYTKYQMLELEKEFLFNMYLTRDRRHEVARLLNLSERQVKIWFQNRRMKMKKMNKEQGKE
# PRRX1 (Homo sapiens, UniProt P54821 80-166, F113S), sequence (P54821 80-166 F113S): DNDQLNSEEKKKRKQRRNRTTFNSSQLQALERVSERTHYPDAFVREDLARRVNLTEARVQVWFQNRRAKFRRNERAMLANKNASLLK
# PRRX1 (Homo sapiens, UniProt P54821 80-166), sequence (P54821 80-166): as the sequence (P54821 80-166 F113S) above, with S34F counted along it
# HOXC10 (Homo sapiens, UniProt Q9NYD6 254-340, K271E), sequence (Q9NYD6 254-340 K271E): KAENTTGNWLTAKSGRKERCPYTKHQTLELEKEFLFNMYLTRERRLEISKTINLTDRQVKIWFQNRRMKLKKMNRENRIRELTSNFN
# HOXC9 (Homo sapiens, UniProt P31274 178-260), sequence (P31274 178-260): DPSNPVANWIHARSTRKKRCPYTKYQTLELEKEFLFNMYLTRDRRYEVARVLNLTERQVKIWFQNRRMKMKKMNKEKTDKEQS
# HOXD13 (Homo sapiens, UniProt P35453 263-343), sequence (P35453 263-343): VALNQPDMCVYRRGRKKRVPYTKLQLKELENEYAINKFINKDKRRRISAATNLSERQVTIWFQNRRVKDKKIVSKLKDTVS
# HOXC10 (Homo sapiens, UniProt Q9NYD6 254-340), sequence (Q9NYD6 254-340): as the sequence (Q9NYD6 254-340 K271E) above, with E18K counted along it
# HOXD13 (Homo sapiens, UniProt P35453 263-343, T313R), sequence (P35453 263-343 T313R): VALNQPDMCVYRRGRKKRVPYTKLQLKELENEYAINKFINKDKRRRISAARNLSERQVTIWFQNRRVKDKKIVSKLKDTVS
# HOXC9 (Homo sapiens, UniProt P31274 178-260, R193K), sequence (P31274 178-260 R193K): as the sequence (P31274 178-260) above, with R16K counted along it
# MSX2 (Homo sapiens, UniProt P35548 130-214, F161Y), sequence (P35548 130-214 F161Y): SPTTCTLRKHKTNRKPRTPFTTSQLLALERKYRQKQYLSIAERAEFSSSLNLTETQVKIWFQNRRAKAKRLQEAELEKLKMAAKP
# MSX2 (Homo sapiens, UniProt P35548 130-214), sequence (P35548 130-214): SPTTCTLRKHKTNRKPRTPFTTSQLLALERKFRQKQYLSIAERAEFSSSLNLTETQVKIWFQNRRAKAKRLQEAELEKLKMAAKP
# HOXC9 (Homo sapiens, UniProt P31274 178-260, R222W), sequence (P31274 178-260 R222W): as the sequence (P31274 178-260) above, with R45W counted along it
# MSX2 (Homo sapiens, UniProt P35548 130-214, R199I), sequence (P35548 130-214 R199I): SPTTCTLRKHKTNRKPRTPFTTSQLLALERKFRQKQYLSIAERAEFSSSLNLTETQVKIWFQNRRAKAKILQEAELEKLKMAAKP
# HOXD13 (Homo sapiens, UniProt P35453 263-343, T313A), sequence (P35453 263-343 T313A): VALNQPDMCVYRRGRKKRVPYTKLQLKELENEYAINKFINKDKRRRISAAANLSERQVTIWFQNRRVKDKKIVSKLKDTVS
# HOXC9 (Homo sapiens, UniProt P31274 178-260, K195R), sequence (P31274 178-260 K195R): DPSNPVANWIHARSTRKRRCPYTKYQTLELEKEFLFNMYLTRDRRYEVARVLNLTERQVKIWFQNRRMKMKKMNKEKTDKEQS
# HOXB6, sequence (P17509 132-218 K202E): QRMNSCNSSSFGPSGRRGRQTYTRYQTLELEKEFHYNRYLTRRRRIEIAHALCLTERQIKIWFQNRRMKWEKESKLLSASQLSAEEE
sequence,measurement,setting,value
ACATTAAA,binding signal,HOXB9 [1],"9.92 upbm affinity estimate (log intensity, higher = more binding, comparable within an allelic series)"
same,binding signal,HOXC9 [2],"12.6 upbm affinity estimate (log intensity, higher = more binding, comparable within an allelic series)"
same,binding signal,HOXB9 [3],"12 upbm affinity estimate (log intensity, higher = more binding, comparable within an allelic series)"
same,binding signal,HOXC9 [4],"12.6 upbm affinity estimate (log intensity, higher = more binding, comparable within an allelic series)"
same,binding signal,HOXC9 [5],"12.6 upbm affinity estimate (log intensity, higher = more binding, comparable within an allelic series)"
same,binding signal,HOXC10 [6],"11.8 upbm affinity estimate (log intensity, higher = more binding, comparable within an allelic series)"
same,binding signal,HOXB9 [7],"11.7 upbm affinity estimate (log intensity, higher = more binding, comparable within an allelic series)"
same,binding signal,HOXC9 [8],"11 upbm affinity estimate (log intensity, higher = more binding, comparable within an allelic series)"
AGTCGTTA,binding signal,HOXB9 [1],"10 upbm affinity estimate (log intensity, higher = more binding, comparable within an allelic series)"
same,binding signal,HOXC10 [9],"12.2 upbm affinity estimate (log intensity, higher = more binding, comparable within an allelic series)"
same,binding signal,HOXC10 [6],"12.1 upbm affinity estimate (log intensity, higher = more binding, comparable within an allelic series)"
ACCGGCAG,binding signal,HOXB9 [1],"8.5 upbm affinity estimate (log intensity, higher = more binding, comparable within an allelic series)"
same,binding signal,PRRX1 [10],"9.27 upbm affinity estimate (log intensity, higher = more binding, comparable within an allelic series)"
same,binding signal,HOXB9 [3],"8.43 upbm affinity estimate (log intensity, higher = more binding, comparable within an allelic series)"
same,binding signal,MSX2 [11],"9.63 upbm affinity estimate (log intensity, higher = more binding, comparable within an allelic series)"
same,binding signal,HOXD13 [12],"9.44 upbm affinity estimate (log intensity, higher = more binding, comparable within an allelic series)"
same,binding signal,HOXD13 [13],"9.57 upbm affinity estimate (log intensity, higher = more binding, comparable within an allelic series)"
same,binding signal,MSX2 [14],"9.62 upbm affinity estimate (log intensity, higher = more binding, comparable within an allelic series)"
same,binding signal,HOXD13 [15],"9.67 upbm affinity estimate (log intensity, higher = more binding, comparable within an allelic series)"
same,binding signal,HOXB9 [7],"8.48 upbm affinity estimate (log intensity, higher = more binding, comparable within an allelic series)"
same,binding signal,MSX2 [16],"9.59 upbm affinity estimate (log intensity, higher = more binding, comparable within an allelic series)"
same,binding signal,PRRX1 [17],"9.41 upbm affinity estimate (log intensity, higher = more binding, comparable within an allelic series)"
GCCGGAGC,binding signal,HOXB9 [1],"8.56 upbm affinity estimate (log intensity, higher = more binding, comparable within an allelic series)"
same,binding signal,PRRX1 [10],"9.3 upbm affinity estimate (log intensity, higher = more binding, comparable within an allelic series)"
same,binding signal,HOXB9 [3],"8.68 upbm affinity estimate (log intensity, higher = more binding, comparable within an allelic series)"
same,binding signal,HOXB9 [7],"8.69 upbm affinity estimate (log intensity, higher = more binding, comparable within an allelic series)"
same,binding signal,PRRX1 [17],"9.61 upbm affinity estimate (log intensity, higher = more binding, comparable within an allelic series)"
ATTAATAC,binding signal,HOXB9 [1],"10.1 upbm affinity estimate (log intensity, higher = more binding, comparable within an allelic series)"
same,binding signal,PAX4 [18],"11.8 upbm affinity estimate (log intensity, higher = more binding, comparable within an allelic series)"
same,binding signal,PAX4 [19],"12.2 upbm affinity estimate (log intensity, higher = more binding, comparable within an allelic series)"
same,binding signal,HOXB6,"10.1 upbm affinity estimate (log intensity, higher = more binding, comparable within an allelic series)"
same,binding signal,PAX4 [20],"11.8 upbm affinity estimate (log intensity, higher = more binding, comparable within an allelic series)"
same,binding signal,PAX4 [21],"10.6 upbm affinity estimate (log intensity, higher = more binding, comparable within an allelic series)"
same,binding signal,PAX4 [22],"11.1 upbm affinity estimate (log intensity, higher = more binding, comparable within an allelic series)"
same,binding signal,PAX4 [23],"11.1 upbm affinity estimate (log intensity, higher = more binding, comparable within an allelic series)"
